Inconclusive results are not listed. Active and inactive are the calls of the source.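 How the source made its calls, unless noted: active means viability at or under a set limit in both replicates, limit being median viability minus 3 SD (cut at about 48% in these data, passing the limit was not always enough); inconclusive means at or under the limit in just one replicate; inactive means at or above the limit in both replicates.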
What was measured:
[1] = reducers of endogenous Her2 protein level, primary screen, SKBR3 breast tumor cells, AlphaScreen, ATP viability (AID 461;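 active means Her2 level under about 52% in both replicate screens, with viability over 70% of control, limit read from the data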;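 on Her2 level: lower value means less Her2 protein in the cells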;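 on viability: percent of carrier control wells set as 100% viability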); conditions: 18-24 h, measured here: SKBR3 viability, ATP luminescence, at 10 µM
[2] = molecular target: Receptor tyrosine-protein kinase erbB-2 (Homo sapiens) (UniProt P04626); assay: as above; conditions: 18-24 h, at 10 µM, stronger effect = lower value
[3] = SK-BR-3 cell growth inhibitors, pilot screen, 24 h, human (AID 572;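 active means viability at or below 10% of carrier control in both of two separate runs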;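 further: compound exposure lasted between 18 and 24 h rather than exactly 24 h; 100% = carrier-treated control wells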); conditions: SK-BR-3 viability, CellTiter-Glo luminescence, at 10 µM, stronger effect = lower value
[4] = HUVEC growth inhibition – cell-based, human, primary screen (AID 575;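 active means viability at or below 30% in both replicate assays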;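 further: 100% = median of untreated cell wells with 0.1% DMSO on each plate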); conditions: HUVEC proliferation, CellTiter-Glo luminescence, 72 h; at 10 µM; stronger effect = lower value
[5] = growth inhibitors of H69AR lung tumor, primary screen, human, duplicate replicates (AID 580); conditions: H69AR lung tumor cells viability, ATP luminescence, 72 h; at 10 µM; stronger effect = lower value;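 further: 100% = mean luminescence of untreated wells and 0% = no signal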
[6] = reversal of MRP1-mediated doxorubicin resistance, pilot screen, H69AR cells, doxorubicin co-treatment (AID 601;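 active means viability loss from added drug above about 55%, and viability with drug at most 40%, in both replicates, limit read from the data, passing the limit was not always enough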); conditions: CellTiter-Glo, 72 h, at 10 µM; for differential viability (reversal): stronger effect = higher value
[7] = 384-well plate pilot, post-Golgi transport modulator project, inhibition of yeast transport mutant growth (AID 636; in the data active means inhibition above about 31%); conditions: absorbance 615 nm, about 18 h, stronger effect = higher value
[8] = growth suppression of yeast trafficking mutant, preliminary HTS, modulators of trafficking downstream of Golgi apparatus project, 1536-format plate, OD 615 nm (AID 637; in the data active means inhibition above about 30%); conditions: yeast transport mutant growth, absorbance 615 nm, 18 h; stronger effect = higher value
[9] = OD615 S. cerevisiae growth inhibition, permissive medium, pilot counter-assay, permissive growth control for S. cerevisiae lifespan shortening project (AID 705;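 active means growth inhibition above 25% in both replicates, a cutoff set 3 SD above the mean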); conditions: OD615, 24 h, at 10 µM, stronger effect = higher value
[10] = Restrictive medium S. cerevisiae growth inhibition, OD615, pilot screen of yeast lifespan reduction project, restrictive growth control (AID 706;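 active means growth inhibition above a set limit, 3 SD over mean compound inhibition, in both replicates, cut at about 43% in these data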;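 further: modified DeaD lifespan yeast strain shifted to restrictive glucose medium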); conditions: OD615, 48 h, at 10 µM, stronger effect = higher value
[11] = viability gain of MRP-1-high H69AR cells under doxorubicin, pilot screen, MRP-1 activator project, CellTiter-Glo, duplicate (AID 807;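 active means viability increase at or above a cutoff of the median across tested compounds plus 3 SD, cut at about 8.5% in these data, passing the limit was not always enough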;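 further: compound pretreatment 18-22 h then 72 h combined with doxorubicin; 0% = doxorubicin alone and 100% = vehicle without doxorubicin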); conditions: H69AR viability with doxorubicin, CellTiter-Glo luminescence; at 10 µM; stronger effect = higher value
[12] = growth suppression of beta-catenin knockout HCT116, pilot screen, human colon tumor cells (AID 823;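 active means cell viability at or below a set limit in both duplicate runs, the limit being the all-compound median minus 4 SD, cut at about 23% in these data, passing the limit was not always enough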;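 further: 0% = wells killed by 20 µM Hyamine and 100% = untreated DMSO cell wells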); conditions: CellTiter-Glo, 60 h, at 10 µM, stronger effect = lower value
[13] = growth suppression of PTEN-deleted HCT116, pilot screen, cell-based, HCT116 clonal line, CellTiter-Glo (AID 824;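 active means viability at or below 27.92% in each of two runs, the all-compound median minus 4 SD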;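 further: 0% = 20 µM Hyamine control and 100% = vehicle cell control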); conditions: 60 h, at 10 µM, stronger effect = lower value
[14] = inhibitors of the yeast RAM network, pilot screen, dse1pr::URA3 reporter, 5-FOA selection (AID 869;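 active means inhibition over a set limit, the all-compound mean plus 3 SD, in both replicate runs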;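 further: 0% = DMSO wells with no growth and 100% = 10 µM 1-NA-PP1 with full growth; RAM network block rescues cells from 5-FOA so hits raise OD615 growth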); conditions: S. cerevisiae dse1pr::URA3 5-FOA growth, OD615, 2 d; at 10 µM; stronger effect = higher value; strain carries analog-sensitive mutant Cbk1 kinase
[15] = RAM signaling pathway blockade in yeast – S. cerevisiae, Pdr1DBD-CYC8 efflux-inhibited sensitized strain, primary screen (AID 1298;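 active means RAM network inhibition above 8.4% in each of two replicates, 3 SD over the compound average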;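 further: 0% = DMSO untreated cells without growth and 100% = 10 µM 1-NA-PP1 full growth; higher means more yeast growth rescued from 5-FOA killing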); conditions: S. cerevisiae cbk1-as DSE1-URA3 strain, 5-FOA growth OD615, 2 d; at 50 µM; stronger effect = higher value
[16] = H69AR cells + 2 uM doxorubicin, measured here: viability with 2 uM doxorubicin, stronger effect = lower value
[17] = H69AR cells, compound alone cytotoxicity

Receptor tyrosine-protein kinase erbB-2 (Homo sapiens), sequence (P04626 whole entry, looked up): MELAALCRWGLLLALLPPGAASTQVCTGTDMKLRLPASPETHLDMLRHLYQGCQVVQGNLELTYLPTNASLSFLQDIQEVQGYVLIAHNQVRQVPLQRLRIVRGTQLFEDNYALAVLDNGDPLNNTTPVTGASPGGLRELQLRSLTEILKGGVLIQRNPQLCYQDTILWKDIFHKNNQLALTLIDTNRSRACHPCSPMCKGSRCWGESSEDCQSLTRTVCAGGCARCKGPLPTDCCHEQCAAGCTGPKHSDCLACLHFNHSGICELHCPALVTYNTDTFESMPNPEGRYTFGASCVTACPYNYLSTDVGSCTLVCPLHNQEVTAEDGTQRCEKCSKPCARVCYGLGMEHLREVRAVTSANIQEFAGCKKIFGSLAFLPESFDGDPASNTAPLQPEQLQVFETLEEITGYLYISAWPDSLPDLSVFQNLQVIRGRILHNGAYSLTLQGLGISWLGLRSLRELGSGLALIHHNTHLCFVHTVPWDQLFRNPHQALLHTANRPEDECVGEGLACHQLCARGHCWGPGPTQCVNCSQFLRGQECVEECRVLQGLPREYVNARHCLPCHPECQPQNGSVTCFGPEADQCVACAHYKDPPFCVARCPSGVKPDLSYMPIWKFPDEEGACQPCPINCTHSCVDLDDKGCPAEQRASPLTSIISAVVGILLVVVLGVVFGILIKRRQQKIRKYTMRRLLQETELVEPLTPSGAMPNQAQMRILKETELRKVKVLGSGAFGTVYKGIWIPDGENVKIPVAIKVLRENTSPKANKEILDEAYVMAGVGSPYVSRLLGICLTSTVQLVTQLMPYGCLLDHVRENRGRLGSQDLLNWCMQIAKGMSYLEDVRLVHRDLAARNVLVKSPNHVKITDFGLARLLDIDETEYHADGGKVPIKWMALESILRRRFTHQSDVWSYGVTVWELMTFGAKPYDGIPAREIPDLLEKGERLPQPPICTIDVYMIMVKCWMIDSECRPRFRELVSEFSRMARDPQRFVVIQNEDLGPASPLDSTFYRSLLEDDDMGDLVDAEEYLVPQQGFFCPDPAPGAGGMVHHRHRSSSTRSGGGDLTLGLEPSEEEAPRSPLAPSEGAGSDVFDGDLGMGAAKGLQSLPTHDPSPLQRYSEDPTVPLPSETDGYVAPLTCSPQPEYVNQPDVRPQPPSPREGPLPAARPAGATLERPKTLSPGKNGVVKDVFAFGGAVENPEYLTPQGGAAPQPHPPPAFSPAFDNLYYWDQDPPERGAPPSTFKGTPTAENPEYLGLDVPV

CC(=O)NC(CCS(C)(=O)=O)C(=O)Nc1cccc2ccccc12 (stereo not drawn)
87.5%: viability [6, 17]
97.7%: viability [6, 16]
inactive: Her2 level [2] 102% | viability [3] 108% | viability [4] 94% | viability [5] 87.5% | differential viability (reversal) ([6]; H69AR cells + 2 uM doxorubicin) -10.2% | inhibition [7] -1.87% | inhibition [8] -5.5% | growth inhibition [9] -12.6% | growth inhibition [10] -14.3% | viability increase [11] -2.44% | viability [12] 103% | viability [13] 88.3% | inhibition [14] 1.77% | RAM network inhibition [15] 8.64%
108%: viability [1]

Cn1c(=O)c(=O)n(C)c2cc(S(=O)(=O)CCC(=O)N3CCOCC3)ccc21
88.5%: viability [1]
102%: viability [6, 16]
95%: viability [6, 17]
inactive: Her2 level [2] 84% | viability [3] 88.5% | viability [4] 106% | viability [5] 95% | differential viability (reversal) ([6]; H69AR cells + 2 uM doxorubicin) -6.71% | inhibition [7] -0.4% | inhibition [8] 12.5% | growth inhibition [9] -2.16% | growth inhibition [10] -4.52% | viability increase [11] -2.26% | viability [12] 103% | viability [13] 102% | inhibition [14] 0.99% | RAM network inhibition [15] 6.32%

CCCCC(NS(=O)(=O)c1ccc(OC)cc1)C(=O)O (stereo not drawn)
93.9%: viability [6, 16]
110%: viability [1]
inactive: Her2 level [2] 108% | viability [3] 110% | viability [4] 101% | viability [5] 98.4% | differential viability (reversal) ([6]; H69AR cells + 2 uM doxorubicin) 4.5% | inhibition [7] -0.39% | inhibition [8] -4.17% | growth inhibition [9] -19.3% | growth inhibition [10] -7.24% | viability increase [11] 0.29% | viability [12] 99.1% | viability [13] 97.1% | inhibition [14] 1.7% | RAM network inhibition [15] 3.29%
98.4%: viability [6, 17]

COC(=O)c1ccc(-n2nnnc2SCc2nn[nH]n2)cc1
114%: viability [6, 17]
77%: viability [1]
inactive: Her2 level [2] 135% | viability [3] 77% | viability [4] 107% | viability [5] 114% | differential viability (reversal) ([6]; H69AR cells + 2 uM doxorubicin) 21.8% | inhibition [7] 3.21% | inhibition [8] -5.5% | growth inhibition [9] -0.675% | growth inhibition [10] 25.4% | viability increase [11] 0.27% | viability [12] 106% | viability [13] 100% | inhibition [14] 0.965% | RAM network inhibition [15] -1.09%
91.7%: viability [6, 16]

CCCNC(=O)CS(=O)(=O)Cc1nc(-c2cccc(OC)c2)oc1C
91.7%: viability [6, 16]
inactive: Her2 level [2] 90.5% | viability [3] 86% | viability [4] 109% | viability [5] 87.7% | differential viability (reversal) ([6]; H69AR cells + 2 uM doxorubicin) -3.96% | inhibition [7] -0.53% | inhibition [8] 8.2% | growth inhibition [9] 7.42% | growth inhibition [10] -2.08% | viability increase [11] -0.31% | viability [12] 93.1% | viability [13] 87% | inhibition [14] 0.365% | RAM network inhibition [15] -0.47%
87.7%: viability [6, 17]
86%: viability [1]

COc1ccc(-c2nnc(SCC(=O)N3CCOCC3)o2)cc1OC
96.1%: viability [6, 17]
92.7%: viability [6, 16]
91%: viability [1]
inactive: Her2 level [2] 96% | viability [3] 91% | viability [4] 89.4% | viability [5] 96.1% | differential viability (reversal) ([6]; H69AR cells + 2 uM doxorubicin) 3.41% | inhibition [7] -1.2% | inhibition [8] -6.89% | growth inhibition [9] 1.14% | growth inhibition [10] -3.02% | viability increase [11] -1.32% | viability [12] 103% | viability [13] 110% | inhibition [14] 1.16% | RAM network inhibition [15] 1.27%

O=C(Nc1nnc(N2CCCCCC2)s1)c1cc(-c2ccc(Br)cc2)on1
99.6%: viability [6, 17]
86.4%: viability [6, 16]
97%: viability [1]
inactive: Her2 level [2] 106% | viability [3] 97% | viability [4] 99.2% | viability [5] 99.6% | differential viability (reversal) ([6]; H69AR cells + 2 uM doxorubicin) 13.1% | inhibition [7] -5.13% | inhibition [8] 3.67% | growth inhibition [9] -14.6% | growth inhibition [10] -7.24% | viability increase [11] 2.89% | viability [12] 99.1% | viability [13] 95.2% | inhibition [14] 1.98% | RAM network inhibition [15] 9.45%

NC(=O)C1CCN(C(=O)c2cc3n(n2)C(C(F)(F)F)CC(c2ccco2)N3)CC1 (stereo not drawn)
84%: viability [1]
85.8%: viability [6, 16]
inactive: Her2 level [2] 99.5% | viability [3] 84% | viability [4] 104% | viability [5] 85% | differential viability (reversal) ([6]; H69AR cells + 2 uM doxorubicin) -0.83% | inhibition [7] -0.93% | inhibition [8] -4.67% | growth inhibition [9] -7% | growth inhibition [10] -1.27% | viability increase [11] -1.57% | viability [12] 97% | viability [13] 97.4% | inhibition [14] 2.2% | RAM network inhibition [15] 0.98%
85%: viability [6, 17]

COc1ccc(NC(=O)CN(c2ccc(C(C)C)cc2)S(=O)(=O)c2c(C)noc2C)cc1OC
inactive: Her2 level [2] 99% | viability [3] 90.5% | viability [4] 58.7% | viability [5] 84.9% | differential viability (reversal) ([6]; H69AR cells + 2 uM doxorubicin) -6.37% | inhibition [7] 1.41% | inhibition [8] -2.17% | growth inhibition [9] -14.5% | growth inhibition [10] -5.8% | viability increase [11] -3.99% | viability [12] 94.5% | viability [13] 90.8% | inhibition [14] 3.67% | RAM network inhibition [15] 3.37%
91.3%: viability [6, 16]
84.9%: viability [6, 17]
90.5%: viability [1]

From PubChem BioAssay
